Laboratory results: PubChem BioAssay AID1159580 (chemical genetic matrix, 2015)
“And” between values parts separate entries of the source, which are not always exact repeats. Equal entries are not always repeated. Out of some 5,500 compounds screened, about 2,000 (36%) were called active. Another 18% or so got no clear call; they are omitted. Cut-off read from the data, not from the text of the source: active = normalized growth mostly below about 0.91 (no sharp cut-off); inconclusive = no clear call, values can overlap the other calls; inactive = mostly above about 0.92. The list shows a part of the results.

Assay: chemical genetic growth profiling, strain panel (AID 1159580);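 note: tested at 20 µM; growth read once vehicle control cultures reached saturation at 30 °C; 1 = growth at the plate median or of vehicle wells; lower values mean less growth of the strain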
Settings: S. cerevisiae deletion strains, growth OD

Measured: normalized growth

COC1CC(O[C@H]2CC[C@]3(C=O)C4CC[C@]5(C)C(C6=CC(=O)OC6)CC[C@]5(O)C4CC[C@]3(O)C2)OC(C)C1O (some centres not stated)
inactive: locus YAL013W, strain DEP1, active compounds read low 1.02 | locus YAL021C, strain ccr4, active compounds read low 0.938 | locus YAL026C, strain drs2, active compounds read low 1.02 | locus YAL030W, strain snc1, active compounds read low 0.978 | locus YBL061C, strain skt5, active compounds read low 0.99 | locus YBR009C, strain hhf1, active compounds read low 0.985 | locus YBR021W, strain FUR4, active compounds read low 1.01 | locus YBR023C, strain chs3, active compounds read low 0.967 | locus YBR171W, strain sec66, active compounds read low 1 | locus YBR229C, strain ROT2, active compounds read low 1.02 | locus YBR231C, strain swc5, active compounds read low 1 | locus YBR279W, strain paf1, active compounds read low 1 | locus YCL011C, strain gbp2, active compounds read low 0.961 | locus YCL016C, strain dcc1, active compounds read low 0.954 | locus YCL029C, strain bik1, active compounds read low 0.994 | locus YCL069W, strain vba3, active compounds read low 0.969 | locus YCR088W, strain abp1, active compounds read low 0.983 | locus YDL005C, strain med2, active compounds read low 0.969 | locus YDL035C, strain GPR1, active compounds read low 1.04 | locus YDL040C, strain nat1, active compounds read low 0.986 | locus YDL074C, strain BRE1, active compounds read low 1.09 | locus YDL101C, strain DUN1, active compounds read low 1.02 | locus YDL134C, strain PPH21, active compounds read low 1.02 | locus YDL185W, strain tfp1, active compounds read low 0.995 | locus YDL192W, strain arf1, active compounds read low 1.02 | locus YDR001C, strain nth1, active compounds read low 0.955 | locus YDR069C, strain doa4, active compounds read low 0.994 | locus YDR101C, strain arx1, active compounds read low 1.02 | locus YDR137W, strain rgp1, active compounds read low 0.975 | locus YDR159W, strain sac3, active compounds read low 1 | locus YDR162C, strain NBP2, active compounds read low 1.03 | locus YDR195W, strain ref2 0.914 | locus YDR297W, strain sur2, active compounds read low 0.999 | locus YDR318W, strain mcm21, active compounds read low 1.01 | locus YDR334W, strain swr1, active compounds read low 0.977 | locus YDR335W, strain msn5, active compounds read low 0.955 | locus YDR388W, active compounds read low 0.987 | locus YDR392W, strain spt3, active compounds read low 0.903 | locus YDR502C, strain sam2, active compounds read low 0.987 | locus YEL003W, strain gim4, active compounds read low 1.01 | locus YEL037C, strain rad23, active compounds read low 0.977 | locus YEL061C, strain CIN8 (second series), active compounds read low 0.981 | locus YER015W, strain faa2, active compounds read low 0.975 | locus YER016W, strain bim1, active compounds read low 0.983 | locus YER110C, active compounds read low 0.986 | locus YER111C, strain swi4, active compounds read low 0.994 | locus YER155C, strain BEM2 (second series), active compounds read low 1.01 | locus YER155C, strain BEM2, active compounds read low 1.01 | locus YER167W, strain BCK2, active compounds read low 1.03 | locus YFR010W, strain ubp6, active compounds read low 1 | locus YGL078C, strain dbp3, active compounds read low 0.992 | locus YGL086W, strain mad1, active compounds read low 0.998 | locus YGL167C, strain pmr1, active compounds read low 0.976 | locus YGL173C, strain kem1, active compounds read low 0.992 | locus YGL227W, strain vid30, active compounds read low 0.987 | locus YGL240W, strain doc1, active compounds read low 1 | locus YGL248W, strain PDE1, active compounds read low 1.01 | locus YGL253W, strain hxk2, active compounds read low 0.997 | locus YGR078C, strain PAC10, active compounds read low 1.02 | locus YGR135W, strain pre9, active compounds read low 0.981 | locus YGR229C, strain SMI1, active compounds read low 1.04 | locus YGR252W, strain gcn5, active compounds read low 0.949 | locus YHR013C, strain ard1, active compounds read low 0.934 | locus YHR027C, strain rpn1, active compounds read low 0.97 | locus YHR030C, strain SLT2, active compounds read low 1.02 and 0.984 | locus YHR079C, strain IRE1 (second series), active compounds read low 0.998 | locus YHR079C, strain IRE1, active compounds read low 1.01 | locus YHR094C, strain hxt1, active compounds read low 0.984 | locus YHR129C, strain ARP1, active compounds read low 1.02 | locus YHR142W, strain chs7, active compounds read low 0.918 | locus YHR200W, strain rpn10, active compounds read low 0.992 | locus YIL066C, strain RNR3, active compounds read low 1.05 | locus YIL073C, strain SPO22, active compounds read low 1.01 | locus YIL125W, strain kgd1, active compounds read low 1 | locus YIR030C, strain dcg1, active compounds read low 0.993 | locus YJL092W, strain hpr5, active compounds read low 0.985 | locus YJL095W, strain BCK1 (second series), active compounds read low 0.987 | locus YJL095W, strain BCK1, active compounds read low 1.04 and 0.985 | locus YJL115W, strain asf1, active compounds read low 0.964 | locus YJL129C, strain trk1, active compounds read low 0.958 | locus YJL134W, strain LCB3, active compounds read low 1.01 | locus YJL154C, strain vps35, active compounds read low 0.967 | locus YJL164C, strain tpk1, active compounds read low 0.99 | locus YJL166W, strain qcr8, active compounds read low 0.996 | locus YJL168C, strain set2, active compounds read low 0.994 | locus YJL187C, strain SWE1 (second series), active compounds read low 1.02 | locus YJR066W, strain TOR1, active compounds read low 0.904 | locus YKL009W, strain mrt4, active compounds read low 1.04 | locus YKL068W, active compounds read low 1 | locus YKL085W, strain MDH1 (second series), active compounds read low 1 | locus YKL085W, strain MDH1, active compounds read low 1 | locus YKL160W, strain elf1, active compounds read low 0.962 | locus YKL190W, strain CNB1, active compounds read low 1.02 | locus YKR001C, strain vps1, active compounds read low 0.992 | locus YKR026C, strain gcn3, active compounds read low 0.987 | locus YKR091W, strain srl3, active compounds read low 0.968 | locus YLL001W, strain dnm1, active compounds read low 0.963 | locus YLL026W, active compounds read low 0.982 | locus YLL041C, strain sdh2, active compounds read low 0.971 | locus YLR027C, strain aat2, active compounds read low 1.02 | locus YLR039C, strain RIC1, active compounds read low 1.08 | locus YLR058C, strain SHM2, active compounds read low 1.03 | locus YLR102C, strain apc9, active compounds read low 0.996 | locus YLR113W, strain HOG1, active compounds read low 1.02 | locus YLR221C, strain rsa3, active compounds read low 1.02 | locus YLR258W, strain gsy2, active compounds read low 0.962 | locus YLR262C, strain YPT6 (second series), active compounds read low 1.01 | locus YLR262C, strain YPT6, active compounds read low 1.11 | locus YLR268W, strain sec22, active compounds read low 1.02 | locus YLR320W, strain mms22, active compounds read low 1.03 | locus YLR330W, strain CHS5, active compounds read low 1.02 | locus YLR342W, strain FKS1 (second series), active compounds read low 1.06 | locus YLR342W, strain FKS1, active compounds read low 1 | locus YLR357W, strain rsc2, active compounds read low 0.95 | locus YLR370C, strain arc18, active compounds read low 0.98 | locus YLR371W, strain rom2, active compounds read low 1.01 | locus YLR384C, strain iki3, active compounds read low 0.969 | locus YLR418C, strain cdc73, active compounds read low 0.958 | locus YML016C, strain PPZ1, active compounds read low 1.02 | locus YML032C, strain rad52, active compounds read low 0.994 | locus YML120C, strain ndi1, active compounds read low 0.947 | locus YML124C, strain tub3, active compounds read low 0.997 | locus YMR058W, strain fet3, active compounds read low 0.992 | locus YMR078C, strain ctf18, active compounds read low 0.99 | locus YMR125W, strain sto1, active compounds read low 0.926 | locus YMR129W, active compounds read low 0.989 | locus YMR205C, strain PFK2, active compounds read low 0.984 | locus YMR223W, strain ubp8, active compounds read low 0.995 | locus YMR231W, strain pep5, active compounds read low 1 | locus YMR307W, strain GAS1, active compounds read low 1.16 | locus YNL067W, strain RPL9B, active compounds read low 1 | locus YNL071W, strain lat1, active compounds read low 0.967 | locus YNL183C, strain NPR1, active compounds read low 0.927 | locus YNL209W, strain ssb2, active compounds read low 0.984 | locus YNL233W, strain BNI4, active compounds read low 1.02 | locus YNL248C, strain rpa49, active compounds read low 0.904 | locus YNL250W, strain rad50, active compounds read low 0.972 | locus YNL271C, strain bni1, active compounds read low 1.01 | locus YNL298W, strain CLA4, active compounds read low 0.998 | locus YNL307C, strain MCK1, active compounds read low 0.998 | locus YNL322C, strain KRE1 (second series), active compounds read low 0.971 | locus YNL322C, strain KRE1, active compounds read low 1.02 | locus YNR049C, strain mso1, active compounds read low 0.951 | locus YNR052C, strain pop2, active compounds read low 0.988 | locus YOL012C, strain htz1 0.64 | locus YOL147C, strain pex11, active compounds read low 0.987 | locus YOR001W, strain rrp6, active compounds read low 0.989 | locus YOR061W, strain CKA2, active compounds read low 1.05 | locus YOR069W, strain VPS5, active compounds read low 1.02 | locus YOR070C, strain gyp1, active compounds read low 1 | locus YOR080W, strain dia2, active compounds read low 0.991 | locus YOR083W, strain WHI5, active compounds read low 0.973 | locus YOR106W, strain vam3, active compounds read low 0.922 | locus YOR136W, strain idh2, active compounds read low 0.958 | locus YOR144C, strain elg1, active compounds read low 0.989 | locus YOR184W, strain ser1, active compounds read low 1.04 | locus YOR231W, strain MKK1, active compounds read low 1.01 | locus YOR265W, strain rbl2, active compounds read low 0.997 | locus YOR270C, strain vph1, active compounds read low 1.08 | locus YOR290C, strain snf2, active compounds read low 0.888 | locus YOR316C, strain cot1, active compounds read low 0.984 | locus YPL051W, strain arl3, active compounds read low 0.992 | locus YPL055C, strain LGE1, active compounds read low 1.06 | locus YPL078C, strain atp4, active compounds read low 0.927 | locus YPL106C, strain sse1, active compounds read low 0.966 | locus YPL240C, strain hsp82, active compounds read low 0.988 | locus YPL256C, strain CLN2, active compounds read low 1.01 | locus YPR119W, strain clb2, active compounds read low 0.992 | locus YPR141C, strain kar3, active compounds read low 0.992 | locus YPR163C, strain tif3, active compounds read low 0.993 | locus YPR167C, strain met16, active compounds read low 0.987 | strain wtn01, active compounds read low 1.01
